High-throughput results (PubChem BioAssay)
PP1 inh = PP1-alpha phosphatase inhibitors, primary screen, counter-screen for PP5 inhibitor project, biochemical, fluorescence, OMFP substrate, single point. inhibition, % at 6.7 µM. Serine/threonine-protein phosphatase PP1-alpha catalytic subunit (Homo sapiens), P62136. 320,000 compounds, 0.9% hits. purified PP1alpha;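 active = inhibition above the mean inhibition of all tested compounds plus 3 SD, computed separately for each screening campaign, cut at about 15% in these data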
Target sequence (P62136 whole entry, looked up): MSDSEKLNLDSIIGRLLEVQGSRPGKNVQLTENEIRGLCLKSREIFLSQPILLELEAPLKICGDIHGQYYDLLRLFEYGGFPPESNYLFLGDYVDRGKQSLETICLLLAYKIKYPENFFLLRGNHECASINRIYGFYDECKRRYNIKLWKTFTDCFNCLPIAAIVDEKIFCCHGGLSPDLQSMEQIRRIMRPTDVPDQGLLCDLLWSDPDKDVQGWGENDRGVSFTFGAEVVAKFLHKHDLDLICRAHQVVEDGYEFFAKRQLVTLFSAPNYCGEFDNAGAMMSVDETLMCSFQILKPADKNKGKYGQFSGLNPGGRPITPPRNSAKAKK
PP5 primary = PP5 phosphatase inhibitors, primary screen, biochemical, fluorescence; Serine/threonine-protein phosphatase 5 (Homo sapiens), P53041; purified PP5c, OMFP substrate fluorescence; inhibition, % at 6.7 µM; 320,000 compounds, 0.18% hits; AID 1987, 2009;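 active = inhibition above the campaign's mean inhibition across all tested compounds plus 3 SD, cut at about 9.5% in these data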;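 also: 0% = DMSO only and 100% = 100 µM cantharidin control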
MsrA inh = bovine MsrA enzyme inhibitors, primary screen, biochemical, absorbance, HTS | inhibition, % at 15.5 µM | AID 651718, 2012 | purified bovine MsrA, absorbance read-out | Methionine sulfoxide reductase A (Bos taurus) | 360,000 compounds, 0.75% hits;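 also: 0% = vehicle wells with enzyme and 100% = reference inhibitor wells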
ZTA DNA inh = blocks Epstein-Barr virus ZTA, an EBNA-1 counter-screen | P03206 | ZTA-DNA binding, fluorescence polarization | inhibition, % at 11 µM | 320,000 compounds, 0.15% hits; in the data active = inhibition above about 33%
MsrA act = bovine MsrA enzyme activators, primary screen, biochemical, absorbance, HTS; Methionine sulfoxide reductase A (Bos taurus); purified bovine MsrA, absorbance read-out; activation, % at 10.6 µM; 360,000 compounds, 0.3% hits; in the data active = activation above about 7.5%;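 also: 0% = vehicle and 100% = reference activator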
EBNA-1 inh = EBNA-1 DNA-binding inhibitors, primary screen, biochemical, fluorescence polarization | inhibition, % at 14.8 µM | 300,000 compounds, 0.34% hits | AID 1950, 2009; in the data active = inhibition above about 28%
MsrA conf = bovine MsrA inhibitors, retest, confirmation, biochemical, absorbance, HTS | shares compounds with MsrA inh | purified bovine MsrA, absorbance read-out | inhibition, % at 15.5 µM | 2,300 compounds, 41% hits | AID 651822, 2012;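 also: coupled to thioredoxin reductase with NADPH and selenocystamine and DMSO as substrate; 0% = vehicle only and 100% = full effect of reference inhibitor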
An asterisk follows results filed as active. This is a sample that favours compounds with a hit; in the whole collection about 2.3% have one here. Rule as the data show it, unless noted: active = inhibition above about 4.5%; inactive = the rest.

Results for CS(=O)(=O)c1ccc2nc(NC(=O)c3ccco3)sc2c1 ?
PP1 inh: 0.3; PP5 primary: 0.5; MsrA inh: 5.7*; ZTA DNA inh: 16.9; MsrA act: 0.3; EBNA-1 inh: 0.9; MsrA conf: 4.7*

How did COc1ccc(C(=O)N/C(=C\c2cccc3ccccc23)C(=O)NCCc2c[nH]c3ccccc23)cc1OC do in these assays?
PP1 inh: 1.2; PP5 primary: -1.3; MsrA inh: 5.0*; ZTA DNA inh: 0.9; MsrA act: -1.3; EBNA-1 inh: -5.0; MsrA conf: 1.1

Results for COCCCNC(=O)C(=O)N/N=C/c1cc2c(cc1Br)OCO2 ?
PP1 inh: -1.1; PP5 primary: -1.8; MsrA inh: 5.0*; ZTA DNA inh: -1.1; MsrA act: -2.9; EBNA-1 inh: -11.2; MsrA conf: 2.9

What do the screens show for `O=C(Cc1cnc2ncnn2c1)N1CCc2c([nH]c3ccccc23)C1c1ccccc1F` (configuration not stated)?
PP1 inh: -7.8; PP5 primary: -4.3; MsrA inh: 0.7; ZTA DNA inh: -9.0; MsrA act: -2.6; EBNA-1 inh: -3.9

Results for O=S(=O)(N/N=C\c1ccc(-c2ccccc2Cl)o1)c1ccccc1 ?
PP1 inh: 1.5; PP5 primary: 1.7; MsrA inh: 4.9*; ZTA DNA inh: -17.5; MsrA act: -3.5; EBNA-1 inh: -11.8; MsrA conf: 2.8

Results for COc1ccc(C=C2NC(=S)NC2=O)cc1 ?
MsrA inh: 3.5; MsrA act: 1.2

Results for CC(C)(C)OC(=O)N1CCC[C@@H]1C(=O)N1CCC[C@@H]1C(=O)NCc1ccccc1 ?
MsrA inh: -0.2

Results for Cc1cc(O)c(C(C)C)cc1N=Cc1ccc(N(C)C)cc1 ?
MsrA inh: 4.9*; MsrA act: -4.8; MsrA conf: 3.7

What do the screens show for `O=C(O)CCC(=O)N1c2ccccc2NC2=C(C(=O)CC(c3ccc(F)cc3)C2)C1c1ccc([N+](=O)[O-])o1` (configuration not stated)?
PP1 inh: -0.7; PP5 primary: 0.0; MsrA inh: 7.0*; ZTA DNA inh: 5.7; MsrA act: -3.7; EBNA-1 inh: -10.2; MsrA conf: 4.6*

How did S=c1[nH]nc(-c2ccccc2)n1/N=C/c1ccc(-c2ccccc2Cl)o1 do in these assays?
PP1 inh: 10.2; PP5 primary: 1.5; MsrA inh: 0.5; ZTA DNA inh: 18.3; MsrA act: -3.2; EBNA-1 inh: 5.0

Results for CCCNC(=O)c1cc(C2CCCN(C(=O)c3ccccc3)C2)on1 (configuration not stated) ?
MsrA inh: 0.7; MsrA act: -1.5

Results for COC(=O)CCC(=O)Nc1ccc(N=Nc2ccccc2)cc1 ?
PP1 inh: -1.3; PP5 primary: 3.6; MsrA inh: 3.8; ZTA DNA inh: -2.5; MsrA act: -10.4; EBNA-1 inh: -1.8

How did COC(=O)c1sc(=S)n(-c2ccccc2OC)c1N do in these assays?
PP1 inh: -4.6; PP5 primary: 0.5; MsrA inh: 2.1; ZTA DNA inh: 4.1; MsrA act: -1.2; EBNA-1 inh: 9.6

How did CCCN(C(=O)c1cn(C)c(=O)c2ccccc12)c1ccccc1C do in these assays?
PP1 inh: -1.6; PP5 primary: 2.4; MsrA inh: 0.0; ZTA DNA inh: 9.2; MsrA act: -3.7; EBNA-1 inh: -22.4
